# Test results as given in PubChem BioAssay AID431 (Sanford-Burnham Center for Chemical Genomics, 2006).
# Several values for one entry are separate records, joined by “and”; a condition that tells them apart may be missing. Identical values can stand only once. Hit rate of the full screen: of about 63,000 compounds, about 1,100 (1.7%) were called active. The entries come from a sample that favours actives as a whole. Entries with a potency or affinity are not part of this list. A number with no mark means an inactive call.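 The calls were made as follows: active = compounds whose percent cytotoxicity in the single-dose primary screen, scaled between solvent and toxic-drug controls, exceeds 50; inactive = the rest.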
# Experiment: cytotoxicity in KRAS-transformed pancreatic duct cells, primary screen, cell-based, fluorescence, HTS (AID 431);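 also: 0% = DMSO solvent wells and 100% = doxorubicin-treated wells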
# Conditions: HPDE-C7K KRASV12 cells, Alamar Blue viability, 48 h; at 10 µM; active compounds read high
row,Structure (SMILES),cytotoxicity
1,Cc1nc2nc(Cc3ccccc3)nn2c(C)c1Cl,0.4%
2,COc1ccc2c(c1)CCc1c(C(=O)Nc3ccn(Cc4ccc(C)cc4)n3)noc1-2,-1.5%
3,CC(C)c1ccc2oc(-c3cc(N)ccc3O)nc2c1,51.5% (active)
4,CCc1ccccc1N(C(=O)c1cccs1)C1C=CS(=O)(=O)C1 (stereo not drawn),-8.1%
5,Cc1cc(N2CCN(C(=O)c3ccco3)CC2)n2nc(-c3cccc(Cl)c3)cc2n1,2%
6,COc1ccccc1NC(=O)c1ccc(-c2ccccc2F)o1,-9%
7,Cc1ccc(C)c(OCC(=O)Nc2cc(C)on2)c1,4.9%
8,Cc1sc(NC(=O)CSc2nnnn2C2CCCC2)c(C#N)c1C,-6.4%
9,O=c1[nH]cnc2scc(-c3ccc(F)cc3)c12,7.7%
10,O=C(NC1CCCCC1)C1CCCN1C(=O)NCc1ccccc1 (stereo not drawn),11.8%
11,Cc1ccc(NC(=O)CSC2=C(C#N)C(c3ccco3)C3=C(CCCC3=O)N2)cc1 (stereo not drawn),2.1%
12,O=C(Cc1cccs1)NCc1ccco1,6.7%
13,O=C(Nc1ccc2c(c1)OCCO2)C1CCN(C(=O)c2ccc(Br)cc2)CC1,4.7%
14,CCCn1c(SCC(=O)NC(=O)NCc2ccco2)n[nH]c1=O,-2.3%
15,COc1cc2nc(N3CCN(C(=O)C4CCCO4)CC3)nc(N)c2cc1OC (stereo not drawn),-6.8% and -0.8%
16,O=C(c1cccs1)N1CCOCC1,-26.6%
17,COc1ccc(CCNC(=O)CSc2nc(-c3ccco3)cc(C(F)(F)F)n2)cc1OC,-11.5%
18,Cc1ccc2c(c1)NC(=O)C(CC(=O)NCCN(C)C)O2 (stereo not drawn),-2.3%
19,Cc1csc(NC(=O)c2sc3nc(-c4cccs4)ccc3c2N)n1,72.2% (active)
20,COc1ccc(OCCCC(=O)Nc2ccc3c(c2)OCCO3)cc1,12.2%

row,Structure (SMILES),cytotoxicity
1,CCNc1nc(NC(C)C)nc(N(C#N)Cc2ccccc2)n1,3%
2,O=C(CSc1nc(Nc2ccccc2)nc(N2CCOCC2)n1)N1CCCC1,5.4%
3,CCOc1ccc(C2C3=C(CCCC3=O)Nc3nc(C(F)(F)F)nn32)cc1OC (stereo not drawn),1.4%
4,CCC(=O)Nc1c(C#N)c2nc3ccccc3nc2n1-c1ccccc1C,2.8%
5,CNCCCC1c2ccccc2C=Cc2ccccc21,10.4%
6,Cc1cc(NC(=O)COc2ccc(N(C)S(=O)(=O)c3ccccc3)cc2)no1,-0.8%
7,O=C(Oc1cccc(Br)c1)c1cccnc1,-13.7%
8,COc1cccc(C(=O)N(CN2CCCC2=O)c2cccc(Cl)c2)c1,-17.4%
9,CCOC(=O)c1c(-c2cccs2)csc1NC(=O)CN1CC(C)OC(C)C1 (stereo not drawn),60.6% (active)
10,COc1ccc2nc3oc(C(=O)N4CCN(c5cccc(Cl)c5)CC4)cc3cc2c1,25.9%
11,Cc1ccccc1CS(=O)(=O)Cc1ccc(C(=O)NCCCN2CCCC2=O)o1,-10.2%
12,O=C(CN1CCN(c2ccccc2F)CC1)Nc1ccccc1F,-7%
13,O=C(CC1(O)C(=O)N(Cc2ccc3c(c2)OCO3)c2ccccc21)c1ccccc1 (stereo not drawn),-28%
14,CCCCC(c1nnnn1CC1CCCO1)N1CCN(c2cc(Cl)ccc2C)CC1 (stereo not drawn),36.2%
15,CCN(CC)C(=O)Oc1ccc2c(=O)c(-c3ccccc3)coc2c1,-28%
16,O=C(CN(Cc1ccco1)C(=O)CNS(=O)(=O)c1ccc(F)cc1)NCc1ccc(F)cc1,1.2%
17,O=C(Cc1ccc(Cl)c(Cl)c1)OCC(=O)c1ccc[nH]1,-10.8%
18,COc1ccc(S(=O)(=O)Cc2ccc(C(=O)N3CCN(C(=O)c4ccco4)CC3)o2)cc1,1.6%
19,O=C(CSc1nnc(Cc2ccccc2)o1)Nc1ccc(Br)cn1,-11.2%
20,C=C(C)Cn1c(Sc2nc3ccccc3[nH]2)nc2c1c(=O)[nH]c(=O)n2C,21.2%

row,Structure (SMILES),cytotoxicity
1,Cc1ccc(SCc2nc(-c3ccccc3)no2)cc1,-10.8%
2,CC1CCCCN1S(=O)(=O)c1ccc(NC(=O)c2cccc(-n3cnnn3)c2)cc1 (stereo not drawn),20.3%
3,Cc1cc(C)nc(N2CCC(C(=O)NC3CCCCCC3)CC2)n1,-1.8%
4,Cc1[nH]c2ccccc2c1NC(=O)CN1CCN(c2cccc(C(F)(F)F)c2)CC1,70% (active)
5,COc1cccc(-c2nnn(CC(=O)NC3CCCC3)n2)c1OC,3.1%
6,CSc1ccc(Cl)c(C(=O)OCC(=O)N2CCOCC2)c1,-13.8%
7,CCOc1ccc(Nc2cc(C)nc(-n3nc(C)cc3C)n2)cc1,40.7%
8,O=C(CSc1nnc(-c2ccccc2)o1)n1c2c(c3ccccc31)CCCC2,69.9% (active)
9,Cc1cc(-c2cc(-c3ccc(Cl)cc3)nc(N)c2C#N)co1,92% (active)
10,Cn1c(NCC(O)c2ccccc2)nc2c1c(=O)n(Cc1ccc(Cl)cc1)c(=O)n2C (stereo not drawn),50.4% (active)
11,COc1cccc(OC)c1OCCCSc1nc(C)cc(=O)[nH]1,6.8%
12,CCCCOc1ccc(-c2c(C#N)c(N)nc(SCC(N)=O)c2C#N)cc1,105% (active)
13,Cc1ccc(C(=O)/C=C/Nc2cccc(O)c2)cc1,60.9% (active)
14,Cc1cccc(OCC(O)Cn2c(NCc3cccnc3)nc3c2c(=O)[nH]c(=O)n3C)c1 (stereo not drawn),-23.4%
15,Cc1cccn2c(=O)c3cc(C(=O)N4CCN(C(=O)c5ccco5)CC4)n(C)c3nc12,-8.8%
16,CCOC(=O)N1CCN(C(=O)c2ccc3c(c2)sc2nc(-c4ccccc4)cn23)CC1,6.1%
17,C/C(CC1(O)/C(=N/O)CCc2nonc21)=N\O (stereo not drawn),-0.9%
18,c1ccc(-c2csc(Nc3cccnc3)n2)nc1,4.5%
